{"source": "PubChem BioAssay (EPA / NIEHS)", "note": "Values joined by “and” are separate entries in the source; they are usually repeats but may differ in a detail not shown here. Equal entries are not always repeated. A structure can be active in one record and inactive in another. Active and inactive are the calls of the source. The calls were made as follows: active = hit-call score of the fitted dose curve at least 0.9, where 1 is the maximum; inactive = score below 0.9."}
{"test": "BSK_4H_SRB: Viability Assessment in the BioMAP Diversity Plus: 4H Assay (AID 2283027);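 as to AC50: curves fitted both ways versus DMSO so AC50 may be loss or gain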", "settings": "primary human endothelial cells (HUVEC)", "method": "BSK_4H is a cell-based, multiplexed-readout assay that uses umbilical vein endothelium, a human vascular primary cell, with measurements taken at 24 hours after chemical dosing in a 96-well plate.BSK_4H_SRB is an assay component measured in the BSK_4H assay. It measures […] related to cell death using Sulforhodamine staining technology.Data from the assay component BSK_4H_SRB was analyzed into 1 assay endpoint. This assay endpoint, BSK_4H_SRB, was analyzed with bidirectional fitting relative to DMSO as the negative control and baseline of activity. Using a type of viability reporter, gain or loss-of-signal activity can be used to understand changes in the signaling. Furthermore, this assay endpoint can be referred to as a primary readout, because this assay has produced multiple assay endpoints where this one serves a signaling function. To generalize the intended target to other relatable targets, this assay endpoint is annotated to the cell morphology intended target family, where the subfamily is cell conformation.\nThe levels of cell surface (or secreted, indicated by the prefix \"s\") biomarker endpoints were measured by ELISA. Overt cytotoxicity to cells in confluent adherent cultures (all systems other than the BT system) was assessed by measuring total protein levels using sulforhodamine B (SRB) staining in parallel cultures at the time of biomarker measurements, indicated as SRB endpoints. For proliferation assays for adherent cell types, individual cell types are cultured at sub-confluence and relative cell numbers quantified by SRB staining at time points optimized for each system (48 h: 3C and CASM3C systems; 72 h: BT and HDF3CGF systems; 96 h: SAg system). SRB was performed by staining cells with 0.1% SRB after fixation with 10% TCA and reading wells at 560 nm.Viability and proliferation of PBMC (T cells) was quantified by Alamar Blue reduction for the SAg and BT systems. For PBMC viability (referred to as PBMC Cytotoxicity within the assay endpoint names), cells were plated (75,000/well in a 96-well plate) and then chemical samples added for 1 h before addition of activators, SEB and TSST-1 (20 ng/mL final concentration each). Cells were incubated for 90 h. Then, Alamar Blue (20 uL/well) (Invitrogen, Cat DAL1100) was added for 6 h, and the plates were read with a fluorescence microplate reader at 546/580 nm (excitation/emission). For PBMC proliferation, cells were plated and activated as above but incubated for only 16 h prior to addition of Alamar Blue. Plates were read after 6 h."}
{"compound": "C=CCC1=C(C)[C@@H](OC(=O)[C@@H]2[C@@H](C=C(C)C)C2(C)C)CC1=O", "AC50": "30.2 µM (active)"}
{"compound": "CC(Oc1ccc(Cl)cc1Cl)C(=O)O", "note": "(stereo not given)", "outcome": "inactive"}
{"compound": "CNC(=O)ON=CC(C)(C)SC", "outcome": "inactive"}
{"compound": "C=CCC1=C(C)C(OC(=O)C2C(C=C(C)C)C2(C)C)CC1=O", "note": "(stereo not given)", "AC50": "32.7 µM (active) [middle of 4 runs]"}
{"compound": "CCOC(=O)C(Cl)Cc1cc(-n2nc(C)n(C(F)F)c2=O)c(F)cc1Cl", "note": "(stereo not given)", "outcome": "inactive"}
{"compound": "CO/C=C(/C(=O)OC)c1ccccc1Oc1cc(Oc2ccccc2C#N)ncn1", "outcome": "inactive", "AC50": "26.7 µM (active) and 16.4 µM (active) and 24.2 µM (active)"}
{"compound": "C=CC1(C)OC(=O)N(c2cc(Cl)cc(Cl)c2)C1=O", "note": "(stereo not given)", "outcome": "inactive"}
{"compound": "COP(=S)(OC)Oc1nc(Cl)c(Cl)cc1Cl", "outcome": "inactive"}
{"compound": "CC1COC(Cn2cncn2)(c2ccc(Oc3ccc(Cl)cc3)cc2Cl)O1", "note": "(stereo not given)", "AC50": "26.9 µM (active)"}
{"compound": "COc1nc(NC(C)C)nc(NC(C)C)n1", "outcome": "inactive"}
{"compound": "COc1nc(C)nc(NC(=O)NS(=O)(=O)c2ccccc2CCC(F)(F)F)n1", "outcome": "inactive"}
{"compound": "COP(N)(=O)SC", "note": "(stereo not given)", "outcome": "inactive"}
{"compound": "N#Cc1nn(-c2c(Cl)cc(C(F)(F)F)cc2Cl)c(N)c1S(=O)C(F)(F)F", "note": "(stereo not given)", "AC50": "33.5 µM (active)"}
{"compound": "COc1cnc(OC)n2nc(NS(=O)(=O)c3c(OCC(F)F)cccc3C(F)(F)F)nc12", "outcome": "inactive"}
{"compound": "CCOc1cc(Oc2ccc(C(F)(F)F)cc2Cl)ccc1[N+](=O)[O-]", "outcome": "inactive"}
{"compound": "CC(C)C1(C)N=C(c2nc3ccccc3cc2C(=O)O)NC1=O", "note": "(stereo not given)", "outcome": "inactive"}
{"compound": "CCON=C(CC)C1=C(O)CC(c2c(C)cc(C)cc2C)CC1=O", "note": "(stereo not given)", "outcome": "inactive"}
{"compound": "CCOP(=S)(OCC)SCn1c(=O)oc2cc(Cl)ccc21", "outcome": "inactive"}
{"compound": "COc1ccc(C(c2ccc(OC)cc2)C(Cl)(Cl)Cl)cc1", "AC50": "26.9 µM (active)"}
{"compound": "Cc1ccc(-c2c(Cl)nc(C#N)n2S(=O)(=O)N(C)C)cc1", "AC50": "25.5 µM (active)"}
{"compound": "O=C(Nc1ccccc1)Nc1ccnc(Cl)c1", "outcome": "inactive"}
{"compound": "CCCCOC(=O)c1ccccc1C(=O)OCCCC", "outcome": "inactive"}
{"compound": "O=C(O)c1nc(Cl)ccc1Cl", "outcome": "inactive"}
{"compound": "COc1nc(C)nc(NC(=O)NS(=O)(=O)c2ccccc2Cl)n1", "outcome": "inactive"}
{"compound": "COC(=O)c1ccccc1C(=O)OC", "outcome": "inactive"}
{"compound": "N#Cc1cc(Br)c(O)c(Br)c1", "AC50": "19 µM (active)"}
{"compound": "Cc1c(F)c(F)c(COC(=O)C2C(/C=C(\\Cl)C(F)(F)F)C2(C)C)c(F)c1F", "note": "(stereo not given)", "outcome": "inactive"}
{"compound": "COC(=O)C=C(C)OP(=O)(OC)OC", "outcome": "inactive"}
{"compound": "CCCCC(CC)COC(=O)c1ccccc1C(=O)OCC(CC)CCCC", "note": "(stereo not given)", "outcome": "inactive"}
{"compound": "CN(C)C(=S)SSC(=S)N(C)C", "AC50": "25.7 µM (active)"}
{"compound": "CON(C)C(=O)Nc1ccc(Cl)c(Cl)c1", "outcome": "inactive"}
{"compound": "CCOC(=O)CC(SP(=S)(OC)OC)C(=O)OCC", "note": "(stereo not given)", "outcome": "inactive"}
{"compound": "Cc1cc(Cl)ccc1OCC(=O)O", "outcome": "inactive"}
{"compound": "CCNc1nc(Cl)nc(NC(C)C)n1", "outcome": "inactive"}
{"compound": "Fc1ccc(Oc2ccnc3cc(Cl)cc(Cl)c23)cc1", "AC50": "30.8 µM (active)"}
{"compound": "CC(C)Oc1cc(-n2nc(C(C)(C)C)oc2=O)c(Cl)cc1Cl", "AC50": "30.3 µM (active)"}
{"compound": "CCCCNC(=O)OCC#CI", "AC50": "29 µM (active) and 27.9 µM (active)"}
{"compound": "CNC(=S)S", "AC50": "20 µM (active)"}
{"compound": "CC1=C(C(=O)Nc2ccccc2)SCCO1", "outcome": "inactive"}
